Measurements taken from PubChem BioAssay (Tox21).
Inconclusive results are not listed. Where a call stands in place of a potency, no number is given. Active and inactive are the calls of the source. Unless noted, calls come from the whole dose curve.

Experiments:
[1] = Nuclear factor erythroid 2-related factor 2/antioxidant responsive element (Nrf2/ARE) small molecule agonists: qHTS cell viability counter screen in human keratinocytes (AID 1919968; active = well fitted curve in the direction sought with a large enough effect in the repeat runs; an effect the other way counts as inactive or inconclusive; note: nearly all actives have a fitted effect of over 55% in size)
How it was run: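 HaCaT ARE reporter line, 1,500 cells/well; 5 h settle, 37 C/5% CO2; cpd in DMSO pinned; 23 h exposure; CellTiter-Fluor, 1 h; fluorescence.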

[2] = Nuclear factor erythroid 2-related factor 2/antioxidant responsive element (Nrf2/ARE) small molecule agonists: luciferase reporter gene qHTS assay in human keratinocytes (AID 1919969); note: nearly all actives have a fitted effect of over 35% in size; note: potency is the fitted concentration of half-maximal effect
[3] = target: Gonadotropin-releasing hormone receptor (Homo sapiens) (UniProt P30968); experiment: Human gonadotropin-releasing hormone receptor (GnRHR) small molecule agonists, calcium flux assay in GnRHR-HEK293 cells (AID 1920063); note: nearly all actives have a fitted effect of over 35% in size
Gonadotropin-releasing hormone receptor (Homo sapiens), sequence (P30968 whole entry, looked up): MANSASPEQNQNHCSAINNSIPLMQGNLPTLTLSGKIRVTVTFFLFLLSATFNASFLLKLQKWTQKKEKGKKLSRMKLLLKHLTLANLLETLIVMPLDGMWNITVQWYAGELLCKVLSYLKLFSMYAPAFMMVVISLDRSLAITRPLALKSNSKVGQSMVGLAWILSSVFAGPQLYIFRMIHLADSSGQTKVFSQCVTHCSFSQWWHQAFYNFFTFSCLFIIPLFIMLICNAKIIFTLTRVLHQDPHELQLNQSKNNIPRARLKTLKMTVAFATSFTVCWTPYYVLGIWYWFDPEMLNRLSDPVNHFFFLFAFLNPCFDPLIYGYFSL
How it was run: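 GnRHR-HEK293, 1500 cells/well, 18 h 37 C/5% CO2; Ca dye 1 h 37 C; cpd pinned (DMSO), agonist mode; kinetic FL 480/540, 3 min, 1 s reads; 15 conc, n=3.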

[4] = target: KiSS-1 receptor (Homo sapiens) (UniProt Q969F8); experiment: Human kisspeptin (KISS1R) small molecule agonists, calcium flux assay in KISS1R-HEK293 cells (AID 1920064; active = well fitted curve in the direction sought with a large enough effect in the repeat runs; an effect the other way counts as inactive or inconclusive)
KiSS-1 receptor (Homo sapiens), sequence (Q969F8 whole entry, looked up): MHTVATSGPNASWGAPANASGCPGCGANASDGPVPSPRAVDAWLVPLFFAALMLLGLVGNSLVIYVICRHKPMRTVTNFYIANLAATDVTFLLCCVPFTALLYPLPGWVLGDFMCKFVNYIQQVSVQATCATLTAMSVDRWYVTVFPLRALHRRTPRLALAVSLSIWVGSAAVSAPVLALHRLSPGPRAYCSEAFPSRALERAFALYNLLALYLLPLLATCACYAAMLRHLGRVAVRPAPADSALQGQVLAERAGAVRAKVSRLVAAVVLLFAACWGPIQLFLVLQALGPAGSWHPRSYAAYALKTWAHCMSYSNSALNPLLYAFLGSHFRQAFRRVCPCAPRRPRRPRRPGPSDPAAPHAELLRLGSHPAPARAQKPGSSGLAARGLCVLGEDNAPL
How it was run: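 Stable human KISS1R HEK293 line; 18 h plating, 37 C/5% CO2; calcium dye 1 h 37 C; compound pin transfer; kinetic fluorescence Ex/Em 480/540, 3 min.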

[5] = G protein-coupled receptor (GPCR) small molecule agonists, calcium flux assay: HEK293 wild type cell line counter screen (AID 1920065)
How it was run: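 Kinetic fluorescence at Ex/Em 480/540, recorded every second over 3 min, served as the read-out after compound addition. Each compound was tested at 15 concentrations in triplicate on cells pre-loaded with calcium dye for 1 h.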

[6] = p53 small molecule agonists, cell-based qHTS assay with human liver microsomes (AID 1963577);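 note: p53 response element beta-lactamase reporter cells with liver microsomes plus NADPH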
How it was run: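 p53RE-bla cells; 5 h settle, 37 C/5% CO2; cpd + HLM 0.5 mg/mL + NADPH 0.5 mg/mL (final); 16 h 37 C; LiveBLAzer 2 h RT dark; fluorescence readout.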

[7] = p53 small molecule agonists, cell-based qHTS assay with rat liver microsomes (AID 1963578)
How it was run: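 Rat liver microsome activation: microsomes 0.5 mg/mL, NADPH 0.5 mg/mL final; p53RE-bla cells, 16 h 37 C; LiveBLAzer readout, 2 h RT dark.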

[8] = p53 small molecule agonists, cell-based qHTS assay with human liver microsomes: qHTS cell viability counter screen (AID 1963579); note: nearly all actives have a fitted effect of over 45% in size
How it was run: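 Luminescent CellTiter-Glo read-out, 30 min at room temperature, gauged cytotoxicity in p53RE-bla cells exposed 16 h at 37 C to DMSO-dissolved compounds with metabolic activation by human liver microsomes and NADPH, each 0.5 mg/mL final.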

[9] = p53 small molecule agonists, cell-based qHTS assay with rat liver microsomes: qHTS cell viability counter screen (AID 1963580); note: nearly all actives have a fitted effect of over 45% in size; note: potency is the fitted concentration of half-maximal effect
How it was run: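 p53RE-bla HCT-116 cells (4,000/well) rested 5 h at 37 C, then given Tox21 compounds in DMSO with rat liver microsomes (0.5 mg/mL final) plus NADPH (0.5 mg/mL final) for 16 h at 37 C. Viability read by CellTiter-Glo luminescence after 30 min at room temperature.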

[10] = p53 small molecule agonists, cell-based qHTS assay: qHTS cell viability counter screen (AID 1963581); note: nearly all actives have a fitted effect of over 45% in size
How it was run: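 HCT-116 p53RE-bla cells, 4,000/well, plated 5 h before compound pin transfer; 16 h at 37 C; bla substrate 2 h RT; then CellTiter-Glo, 30 min RT, luminescence.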

[11] = p53 small molecule agonists, cell-based qHTS assay (AID 1963582; active = well fitted activation curve with a large enough effect in the signal ratio in the repeat runs, not every such curve was filed as active; the % refers to the signal ratio)
How it was run: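 Reporter line: p53RE-bla. Pre-incubation 5 h, 37 C, 5% CO2; compound (DMSO, pin tool) 16 h, 37 C; B/G FRET substrate 2 h RT; fluorescence intensity read.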

[12] = target: 5-hydroxytryptamine receptor 2A (Homo sapiens) (UniProt P28223); experiment: 5-hydroxytryptamine receptor 2A (HTR2A) small molecule antagonists, cell-based qHTS assay (AID 1963586); note: nearly all actives have a fitted effect of over 45% in size; note: potency is the fitted concentration of half-maximal effect
5-hydroxytryptamine receptor 2A (Homo sapiens), sequence (P28223 whole entry, looked up): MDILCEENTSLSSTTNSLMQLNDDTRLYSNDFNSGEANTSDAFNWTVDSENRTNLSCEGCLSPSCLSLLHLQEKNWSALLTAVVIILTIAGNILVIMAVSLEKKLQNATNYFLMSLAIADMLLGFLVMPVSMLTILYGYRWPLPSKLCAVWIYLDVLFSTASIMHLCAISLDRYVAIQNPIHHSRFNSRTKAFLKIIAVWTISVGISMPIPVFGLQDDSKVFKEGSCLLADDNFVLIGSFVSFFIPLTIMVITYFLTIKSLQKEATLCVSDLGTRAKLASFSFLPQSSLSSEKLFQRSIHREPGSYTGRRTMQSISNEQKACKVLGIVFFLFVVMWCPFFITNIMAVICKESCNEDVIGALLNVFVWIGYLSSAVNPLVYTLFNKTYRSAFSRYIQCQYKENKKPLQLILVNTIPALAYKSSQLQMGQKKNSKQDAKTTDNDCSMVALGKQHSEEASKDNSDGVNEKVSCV
How it was run: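 Antagonist-mode intracellular calcium assay: DOI (4 nM) added after 5 min compound pre-incubation at room temperature to dye-loaded HTR2A-CHO cells. Fluorescence followed for 3 min, sampled every second.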

[13] = target: 5-hydroxytryptamine receptor 2A (Homo sapiens) (UniProt P28223); experiment: 5-hydroxytryptamine receptor 2A (HTR2A) small molecule agonists, cell-based qHTS assay (AID 1963587); note: nearly all actives have a fitted effect of over 30% in size
How it was run: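 HTR2A-CHO cells, plated 18 h at 37 C/5% CO2, dye-loaded 1 h at 37 C; compounds in DMSO added by pin tool (agonist mode). Intracellular calcium flux read as kinetic fluorescence on FDSS over 2 min at 1 s intervals.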

[14] = target: Muscarinic acetylcholine receptor M1 (Homo sapiens) (UniProt P11229); experiment: Cholinergic receptor muscarinic 1 (CHRM1) small molecule antagonists, cell-based qHTS assay (AID 1963588); note: nearly all actives have a fitted effect of over 40% in size; note: potency is the fitted concentration of half-maximal effect
Muscarinic acetylcholine receptor M1 (Homo sapiens), sequence (P11229 whole entry, looked up): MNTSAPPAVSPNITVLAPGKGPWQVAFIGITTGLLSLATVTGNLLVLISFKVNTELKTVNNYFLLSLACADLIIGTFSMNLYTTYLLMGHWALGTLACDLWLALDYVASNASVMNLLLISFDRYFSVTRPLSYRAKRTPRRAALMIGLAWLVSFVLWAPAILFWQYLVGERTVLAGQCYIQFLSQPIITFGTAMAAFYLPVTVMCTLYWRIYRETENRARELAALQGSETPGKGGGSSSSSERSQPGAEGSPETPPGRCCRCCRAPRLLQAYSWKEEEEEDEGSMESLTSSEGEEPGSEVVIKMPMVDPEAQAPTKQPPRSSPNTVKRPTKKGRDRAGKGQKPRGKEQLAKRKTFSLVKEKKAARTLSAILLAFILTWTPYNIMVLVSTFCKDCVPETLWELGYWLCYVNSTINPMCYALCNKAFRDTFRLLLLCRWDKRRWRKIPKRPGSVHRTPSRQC
How it was run: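 CHRM1-CHO calcium-flux assay, antagonist mode. Cells were seeded 18 h, dye-loaded 1 h at 37 C and given compound for 5 min at RT, then acetylcholine was added at 50nM. FDSS fluorescence was read 3 min; 15 concentrations, three runs.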

[15] = target: Muscarinic acetylcholine receptor M1 (Homo sapiens) (UniProt P11229); experiment: Cholinergic receptor muscarinic 1 (CHRM1) small molecule agonists, cell-based qHTS assay (AID 1963589); note: nearly all actives have a fitted effect of over 35% in size
How it was run: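 Human M1 in stable CHO line; 18 h plating, 1 h dye load 37 C; cpd added (agonist mode); Ca2+ fluorescence kinetic read, 1 s intervals; 15 conc, 3 runs.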

[16] = cAMP Responsive Elements (CRE) small molecule antagonists, cell-based qHTS assay (AID 1963591; active = well fitted inhibition curve with a large enough effect in the signal ratio in the repeat runs, not every such curve was filed as active; the % refers to the signal ratio)
How it was run: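 Beta-lactamase reporter read by FRET substrate (LiveBLAzer B/G) after 2 h at room temperature. CRE-bla HEK293T cells had received compound plus 0.25 uM (final) NKH477 for 3 h at 37 °C.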

[17] = target: Beta-2 adrenergic receptor (Homo sapiens) (UniProt P07550); experiment: Adrenergic beta2 receptor (ADRB2) small molecule antagonists, cell-based qHTS assay (AID 1963592); note: series mostly up to about 92 µM; nearly all actives have a fitted effect of over 50% in size
Beta-2 adrenergic receptor (Homo sapiens), sequence (P07550 whole entry, looked up): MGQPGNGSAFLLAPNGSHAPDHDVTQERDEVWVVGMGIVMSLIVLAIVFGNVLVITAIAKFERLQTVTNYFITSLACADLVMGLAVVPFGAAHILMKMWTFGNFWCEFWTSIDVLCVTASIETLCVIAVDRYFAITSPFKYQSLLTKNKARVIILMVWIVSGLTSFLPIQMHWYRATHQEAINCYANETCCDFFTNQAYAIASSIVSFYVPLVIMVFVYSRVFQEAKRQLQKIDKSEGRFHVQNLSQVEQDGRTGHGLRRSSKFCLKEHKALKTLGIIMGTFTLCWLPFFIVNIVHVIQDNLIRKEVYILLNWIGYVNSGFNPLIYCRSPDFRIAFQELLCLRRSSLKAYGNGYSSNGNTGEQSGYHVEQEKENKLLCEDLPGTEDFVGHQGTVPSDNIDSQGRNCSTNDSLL
How it was run: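 Cells (CHO, stable ADRB2 overexpression) incubated 18-20hr at 37C; compounds added from DMSO; agonist mix (1nM isoproterenol, 100uM IBMX, 25uM Ro-20-1724) added; 0.5hr RT; d2-cAMP and anti-cAMP-cryptate added; 1hr RT; 665/615 nm read.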

[18] = target: D(2) dopamine receptor (Homo sapiens) (UniProt P14416); experiment: Dopamine D2 receptor (DRD2) small molecule agonists, cell-based qHTS assay (AID 1963594); note: nearly all actives have a fitted effect of over 35% in size
D(2) dopamine receptor (Homo sapiens), sequence (P14416 whole entry, looked up): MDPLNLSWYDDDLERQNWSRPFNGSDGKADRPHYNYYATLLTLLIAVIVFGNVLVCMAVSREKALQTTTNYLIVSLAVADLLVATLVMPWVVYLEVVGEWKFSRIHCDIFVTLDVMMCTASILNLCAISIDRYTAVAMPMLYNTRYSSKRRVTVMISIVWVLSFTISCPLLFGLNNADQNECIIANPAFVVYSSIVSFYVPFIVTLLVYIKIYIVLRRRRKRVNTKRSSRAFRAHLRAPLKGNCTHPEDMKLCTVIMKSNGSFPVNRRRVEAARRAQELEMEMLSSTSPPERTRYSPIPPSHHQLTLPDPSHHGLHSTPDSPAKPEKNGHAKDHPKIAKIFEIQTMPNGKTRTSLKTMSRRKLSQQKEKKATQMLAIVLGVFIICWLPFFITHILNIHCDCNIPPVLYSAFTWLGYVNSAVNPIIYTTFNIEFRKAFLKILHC
How it was run: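 HEK293 cells stably expressing DRD2 were cultured 24 h at 37 C, then given Ro20-1724 (0.1 mM final) and compounds for 10 min at room temperature. NKH477 (200nM) was then added for 30 min. cAMP was read by HTRF.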

[19] = target: D(2) dopamine receptor (Homo sapiens) (UniProt P14416); experiment: Dopamine D2 receptor (DRD2) small molecule antagonists, cell-based qHTS assay (AID 1963595; active = well fitted inhibition curve with a large enough effect in the signal ratio in the repeat runs, with a control signal flat; the % refers to the signal ratio)
How it was run: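 HEK293 cells stably expressing DRD2 were preincubated with 0.1 mM Ro20-1724, then with compound for 10 min at room temperature. Cells were stimulated with 200 nM NKH477 plus 12 nM quinpirole for 30 min, and cAMP was read by HTRF.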

[20] = cAMP Responsive Elements (CRE) small molecule agonists, cell-based qHTS assay (AID 1963590)
How it was run: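 HEK 293T CRE-bla, 2,000 cells/well, 18 h preincubation 37 C/5% CO2; cpds (DMSO) pinned, 3 h; LiveBLAzer B/G FRET substrate, 2 h RT.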

| Compound | Potency [1] | Potency [2] | Potency [3] | Potency [4] | Potency [5] | Potency [6] | Potency [7] | Potency [8] | Potency [9] | Potency [10] | Potency [11] | Potency [12] | Potency [13] | Potency [14] | Potency [15] | Potency [16] | Potency [17] | Potency [18] | Potency [19] | Potency [20] |
| --- | --- | --- | --- | --- | --- | --- | --- | --- | --- | --- | --- | --- | --- | --- | --- | --- | --- | --- | --- | --- |
| CCCCc1ncc(/C=C(\Cc2cccs2)C(=O)O)n1Cc1ccc(C(=O)O)cc1 | inactive | inactive | inactive | inactive | inactive | inactive | inactive | inactive | inactive | inactive | inactive | inactive | inactive | inactive | inactive | inactive | inactive | inactive | inactive |  |
| CCCCCC(CC)OC(=O)CCCOc1ccc(Cl)cc1Cl (configuration not stated) | inactive | inactive | inactive | inactive | inactive | inactive | inactive | inactive | inactive | inactive | inactive | inactive | inactive | inactive | inactive | inactive | inactive | inactive | inactive |  |
| OC[C@H]1O[C@@H](O[C@H]2[C@H](O)[C@@H](O)[C@H](O)O[C@@H]2CO)[C@H](O)[C@@H](O)[C@H]1O | inactive | inactive | inactive | inactive | inactive | inactive | inactive | inactive | inactive | inactive | inactive | inactive | inactive | inactive | inactive | inactive | inactive | inactive | inactive |  |
| CCCOC(C(=O)OC1CCN(C)CC1)(c1ccccc1)c1ccccc1 | inactive | 10.6 µM (active) | inactive | inactive | inactive | inactive | inactive | inactive | inactive | inactive | inactive | inactive | inactive | 0.729 µM (active) | inactive | inactive | inactive | inactive | inactive |  |
| O=c1c(-c2ccc(O)cc2)coc2cc(O)ccc12 | inactive | inactive | inactive | inactive | inactive | inactive | inactive | inactive | 10.1 µM (active) | inactive | inactive | 33.4 µM (active) | inactive | inactive | inactive | inactive | inactive | inactive | inactive |  |
| CCCCC(O)/C=C(C)/C=C/C=C/C(=O)N1CCCC1=O (configuration not stated) | inactive | inactive | inactive | inactive | inactive | inactive | inactive | inactive | inactive | inactive | inactive | inactive | inactive | inactive |  | inactive | inactive |  | inactive | inactive |
| CC(=O)CC/C=C(\C)CC/C=C(\C)CC/C=C(\C)CCC=C(C)C | inactive | 26.6 µM (active) | inactive | inactive | inactive | inactive | inactive | inactive | inactive | inactive | inactive | inactive | inactive | inactive | inactive | inactive | inactive | inactive | inactive |  |
